# Screens as filed in PubChem.
# Sfp PPTase inh: Sfp phosphopantetheinyl transferase inhibition. Q9F4F7. Biochemical Sfp PPTase activity, qHTS. Potency, µM, without a hit: largest response in the series, negative = inhibition, usual class: inhibitors. actives 3.5% (n = 310,000). AID 1490;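 further: the enzyme is Sfp with the accession as filed and its product quenches rhodamine fluorescence; potency means the concentration at half of the fitted maximal effect; 0% = enzyme reaction without inhibitor and -100% = no enzyme wells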
#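 Step 1, compound plus 15 nM Sfp-PPTase, 15 min, room temperature. Step 2, add rhodamine-CoA (5 uM) and BHQ-2-YbbR (12.5 uM). Step 3, read 525/598 nm fluorescence at 0 and 30 min.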
# Tau FP inhib: blocks human tau fibril formation measured by polarization. P10636. K18 P301L tau heparin fibrillization, Alexa594 FP, 6 h. Potency, µM (doses to about 57.7 µM), without a hit: top-dose activity, negative = inhibition, usual class: inhibitors. actives 0.39% (n = 280,000). AID 1468; further: potency means the concentration at half of the fitted maximal effect; nearly all actives have a fitted effect of over 55% in size
# Target sequence (P10636 561-689 P618L limits assumed): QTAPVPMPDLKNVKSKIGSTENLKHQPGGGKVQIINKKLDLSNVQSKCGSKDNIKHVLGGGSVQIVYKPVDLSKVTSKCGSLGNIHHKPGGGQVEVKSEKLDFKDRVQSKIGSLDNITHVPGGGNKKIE
#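 FP of Alexa 594-tau after heparin (20 uM) induction. Substrate: human K18 P301L, 15 uM unlabeled, 0.24 uM labeled. Buffer 100 mM sodium acetate pH 7. 6 hr, 37 C.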
# Tau fluor counter: counter-screen for tau fibril formation inhibitors; tau K18 P301L Alexa594 fluorescence, heparin fibrillization; Potency, µM (highest dose often 57.7 µM), for the others: at the top dose activity change, negative = decrease; actives 0.93% (n = 280,000); further: potency means the concentration at half of the fitted maximal effect; nearly all actives have a fitted effect of over 55% in size
#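 Human K18 P301L tau (15 uM unlabeled plus 0.24 uM Alexa 594-labeled, final) in 100 mM sodium acetate pH 7 was mixed with compound and 20 uM heparin and incubated 6 hr at 37 C.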
# Tau fibril ThT: tau fibrillization inhibition (ThT binding); P10636; recombinant tau K18 P301L (four-repeat tau fragment), heparin-induced fibrillization, ThT fluorescence; Potency, µM (series often up to 57.4 µM), for the others: at the top dose activity, negative = inhibition, usual class: inhibitors; actives 2.1% (n = 270,000); AID 1460; further: potency means the concentration at half of the fitted maximal effect; nearly all actives have a fitted effect of over 55% in size
#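 Heparin-induced fibrillization of the P301L-mutant K18 repeat-domain fragment of human tau was followed by ThT binding in quantitative high-throughput format.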
# FBPA coupling cs: inhibits coupling enzyme system, counter-screen for aldolase hits. actives 0.67% (n = 290,000). AID 2472. activity change, negative = inhibition, % at 58.2 µM, hits read low. coupling enzyme system counterscreen, AmpLite Red fluorescence; in the data active means activity change below about -30%
#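 Fluorescence at 525 nm excitation and 598 nm emission measured inhibition of the coupled detection system without aldolase. Compounds (at 57.5 uM final) were preincubated 10 min at room temperature with coupling enzyme reagent before a 20 min substrate/AmpLite Red step.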
# Active calls of the source: *; u = inconclusive; x = no result shown; ! = a repeat was not active; [ ] = dose if it differs, or a comment. The list is not random: actives were taken first. Their share in the collection is about 5.2%. Unless noted, the call rests on the fitted dose curve; in most records, active means well fitted curve in the direction sought with a large enough effect; inconclusive means small, poorly fitted or top-dose-only effect, or another doubt; inactive means no such curve, though single readings can be large; an effect the other way counts as inactive or inconclusive. Unless noted, on the % scale 0 is the no-effect control and ±100 the full control effect.
SMILES,Sfp PPTase inh,Tau FP inhib,Tau fluor counter,Tau fibril ThT,FBPA coupling cs
Cc1ccc(Cl)cc1NC(=O)Cn1c(=O)c(CNc2ccccc2)cc2cc3c(cc21)OCCO3,x,-2%,u,u,x
COc1ccc(-n2c(/C=C/c3cc(OC)c(OC)cc3OC)nc3cc4ccccc4cc3c2=O)cc1Cl,x,u,-11%,3%,x
COc1cccc(CNS(=O)(=O)c2ccc(N3CCCCS3(=O)=O)cc2)c1,x,-8%,-4%,9%,x
COc1ccc([C@@H]2CNC(=O)C2)cc1OC1CCCC1,-30%,u,-5%,-9%,-3
C[C@H]1C=CC(=O)C[C@H]1c1c(F)cccc1Cl,-6%,x,x,x,-1
Cc1ccc2oc(=O)c3cnn(CC(=O)Nc4cccc(C(F)(F)F)c4)c3c2c1,x,-10%,1%,10%,x
COc1c(O)cc2oc3cc(O)c(CC=C(C)C)c(O)c3c(=O)c2c1CC=C(C)C,3%,2.8µM*,2.8µM*[quencher],u,-5
COc1ccc(NC(=O)CCS(=O)(=O)c2cc3c(cc2C)NC(=O)CO3)cc1Cl,x,-7%,u,-15%,x
C=CCc1cccc(/C=N/NC(=O)CNc2ccccc2OC)c1O,21%,u,16µM*[quencher],u,0
CC(/C=C1\SC(=S)N(c2ccc(C(=O)O)cc2)C1=O)=C\c1ccccc1,-13%,0%[0.0958 µM],11%[0.0958 µM],x,7
COc1ccc(-c2noc(CSCC(=O)Nc3ccc(C)cc3Br)n2)cc1OC,x,7%,-20%,u,x
O=[N+]([O-])c1ccc(N/N=C/c2ccc(OCc3cccc4ccccc34)cc2)nc1,-8%,-3%,u,u,2
O=C(CC1N=C2c3ccccc3N=C(SCC(=O)Nc3cccc(Cl)c3)N2C1=O)NCc1cccs1 (stereo unspecified),x,-1%,u,-18%,x
O=[N+]([O-])c1cccc(C(=S)N2CCN(c3ccc(F)cc3)CC2)c1,28µM*,3%,-30%,-11%,-2
C=CCn1c2ccccc2c2n[nH]c(=S)nc21,40µM*,x,x,x,-2
COc1ccc(-n2c(Cc3cccn3C)nnc2SCC(=O)NC2CCCCC2)cc1,-1%,3%,-10%,-16%,0
COc1ccc(OC)c(C2=Nn3c(nnc3-c3ccco3)SC2)c1,50µM*,-6%,-8%,-13%,1
O=C(Nc1ccc(N=Nc2ccccc2)c(NC(=O)C2CCCO2)c1)C1CCCO1 (stereo unspecified),-24%,-2%,-27%,14µM*,2
COCCCNC(=S)N1CCCN(c2nc3cc(C)c(C)cc3cc2C#N)CC1,28µM*,-1%,-23%,u,-12
Oc1ccc(N=Nc2ccccc2)cc1,9%,x,x,x,0
S=c1[nH]nc(-c2ccco2)n1/N=C/C(Cl)=C/c1ccccc1,u,u,u,14µM*,-2
Cc1ccc2sc(N(CCCN(C)C)C(=O)c3nc4ccccc4s3)nc2c1C,-20%,-2%,-8%,-6%,2
COC(=O)c1ccc(N2NC(=O)/C(=C/c3ccc(-c4ccc(Cl)c(C(=O)O)c4)o3)C2=O)cc1,-10%,u,u,6.3µM*,11
O=C(NCc1ccco1)c1cc2c(s1)CSC2,-78%,u,-18%,28µM*,-4
CC(=O)N1CCN(c2ccc(NC(=O)/C=C/c3ccccc3)cc2)CC1,13%,9%,-27%,2.5µM*,1
SMILES,Sfp PPTase inh,Tau FP inhib,Tau fluor counter,Tau fibril ThT,FBPA coupling cs
COc1ccc(OC)c(S(=O)(=O)N2Cc3ccccc3CC2C(=O)Nc2ccc(C(C)=O)cc2)c1 (stereo unspecified),x,-13%,u,-9%,x
Cc1ccc(NC(=S)N(CCC(C)C)C(C)c2ccncc2)c(Cl)c1 (stereo unspecified),56µM*,6%,11%,-11%,2
Cc1cc(C)c(NC(=S)NCCCSC2CCCCC2)c(C)c1,45µM*,2%,-16%,-17%,0
CCN(CC)c1ccc(C(=O)N/N=C(\C)c2ccc(O)cc2)cc1,-6%,1%,-15%,u,2
O=C(Cn1ncc2c3ccccc3n(Cc3cccc(Cl)c3)c2c1=O)NCc1cccs1,x,-15%,-2%,0%,x
Cc1ccnc(NC(=O)c2ccccc2[N+](=O)[O-])c1,22µM*,2%,4%,-10%,-2
COc1ccc(C(=O)/C=C/c2ccc(C)cc2)c(OC(=O)c2ccc([N+](=O)[O-])cc2)c1,-1%,9%,u,3.5µM*,-2
Cc1ccc(Oc2ccc(NC(=O)CSc3n[nH]c(N)n3)cc2)cc1,-22%,2%,-27%,-7%,1
CCCCn1c(SCC(=O)OCC)nc2c1c(=O)[nH]c(=O)n2C,-21%,7%,-5%,-7%,-1
Cc1ccc(C(=O)/C=C/c2ccc(-c3ccccc3[N+](=O)[O-])o2)cc1,-14%,-4%,u,8.9µM*,-11
O=C(N/N=C/c1ccc(N2CCOCC2)o1)c1cccc(F)c1,8.9µM*,-9%,-9%,u,-12
O=C(COC(=O)c1c[nH]c(=O)[nH]c1=O)Nc1ccccc1F,71µM*,3%,4%,3%,2
CC(=O)N1CCc2cc(S(=O)(=O)C(C)CC(=O)NCc3ccc(C)o3)ccc21 (stereo unspecified),-24%,x,x,x,1
CCS(=O)(=O)N1CCc2cc(C(=O)NCc3ccccc3OC)ccc21,x,3%,u,u,x
CCOC(=O)C(NC(=O)CC)(Nc1nc2c(s1)CCCC2)C(F)(F)F (stereo unspecified),10%,-3%,-7%,-9%,4
Cc1ccc([N+](=O)[O-])cc1NC(=O)c1cccs1,10%,2%,1%,5%,4
C=CCOC(=O)c1cc(-c2ccc(/C=C3\C(=O)NC(=O)C(C#N)=C3C)o2)ccc1Cl,50µM*,-17%,u,u,-9
COc1ccc(Nc2nc3ccc(OC)cc3s2)cc1,-10%,-9%,14µM*[quencher],13µM*,-3
CC(C)CCn1c(Oc2ccccc2F)nc2c1c(=O)n(C)c(=O)n2C,x,u,-12%,-4%,x
Cc1ccc(NC(=S)N2CCOCC2)cc1,25%,-2%,-3%,-7%,2
CCCCCCCn1c2c(c(=N)c3ccccc31)CCC2,50µM*,13%,-2%,-7%,12
CCCCNC(=O)c1sc(=S)n(-c2ccccc2OC)c1N,45µM*,3%,-6%,-10%,-5
O=C1CCc2ccccc2N1,23%,3%,2%,3%,0
COCCCNS(=O)(=O)c1ccc(N2CCCCS2(=O)=O)cc1,x,0%,4%,9%,x
COc1cccc(-n2c(SCC(=O)Nc3cc(C)on3)nc3c([nH]c4ccccc43)c2=O)c1,25µM*,1%,2%,8%,0
CN(C)c1ccc(N=Nc2ccccc2C(=O)OCC(=O)NCC2CCCCC2)cc1,u,u,14%,1.8µM*,4
Cc1cc(=O)n(CCO)c(O)c1C#N,-18%,-10%,-6%,-17%,-46*
Cc1ccc(-c2csc(N/N=C/c3ccco3)n2)cc1,89µM*,2%,u,14µM*,-3
COc1ccc(CC(=O)Nc2sc3c(c2C(=O)Nc2cccc(C)c2)CCCCC3)cc1,x,-9%,-6%,-8%,x
